Data from the supplement of paper PMC8728848.
Many of the other results were omitted from the sample, so the strongest signals are more common in it than they were.

How the values were obtained:
Experiment in all cases: glycan array binding signal (z-score within array); higher = stronger binding
Settings in all cases: glycan notation: IUPAC condensed, linker removed
[1] = molecular target: Fuc(a1-2)Gal(b1-3)GalNAc(b1-3)Gal(a1-4)Gal(b1-4)Glc
In short: (§1)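 Glycan array data were curated from 3228 arrays in the Consortium for Functional Glycomics database and kept only where the protein sequence was available. Glycan names were converted to IUPAC-condensed notation, and columns mapping to the same glycan were averaged. The binding signal is a within-array Z-score, averaged across arrays of the same protein sequence at different concentrations or buffers and across linkers. Negative Z-scores can be read as non-binding.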

[2] = molecular target: Fuc(a1-2)Gal(b1-3)GlcNAc(b1-3)[Gal(b1-4)GlcNAc(b1-6)]Gal(b1-4)Glc
In short: as §1

[3] = molecular target: Fuc(a1-2)Gal(b1-3)[Fuc(a1-4)]GlcNAc(b1-3)[Fuc(a1-3)[Gal(b1-4)]GlcNAc(b1-6)]Gal(b1-4)Glc
In short: as §1

[4] = molecular target: Fuc(a1-2)[Gal(a1-3)]Gal(b1-3)GlcNAc(b1-2)Man(a1-3)[Fuc(a1-2)[Gal(a1-3)]Gal(b1-3)GlcNAc(b1-2)Man(a1-6)]Man(b1-4)GlcNAc(b1-4)[Fuc(a1-6)]GlcNAc
In short: as §1

[5] = molecular target: Fuc(a1-2)[Gal(a1-3)]Gal(b1-4)GlcNAc(b1-2)Man(a1-3)[Fuc(a1-2)[Gal(a1-3)]Gal(b1-4)GlcNAc(b1-2)Man(a1-6)]Man(b1-4)GlcNAc(b1-4)GlcNAc
In short: as §1

[6] = molecular target: Fuc(a1-2)[GalNAc(a1-3)]Gal(b1-3)GlcNAc(b1-2)Man(a1-3)[Fuc(a1-2)[GalNAc(a1-3)]Gal(b1-3)GlcNAc(b1-2)Man(a1-6)]Man(b1-4)GlcNAc(b1-4)[Fuc(a1-6)]GlcNAc
In short: as §1

[7] = molecular target: Fuc(a1-2)[GalNAc(a1-3)]Gal(b1-4)Glc
In short: as §1

[8] = molecular target: Fuc(a1-2)[GalNAc(a1-3)]Gal(b1-4)GlcNAc(b1-3)[Fuc(a1-2)[GalNAc(a1-3)]Gal(b1-4)GlcNAc(b1-6)]GalNAc
In short: as §1

[9] = molecular target: Fuc(a1-2)[GalNAc(a1-3)]Gal(b1-4)[Fuc(a1-3)]GlcNAc
In short: as §1

[10] = molecular target: Fuc(a1-3)GlcNAc
In short: as §1

[11] = molecular target: Fuc(a1-3)[GalNAc(b1-4)]GlcNAc
In short: as §1

[12] = molecular target: Fuc(a1-4)GlcNAc
In short: as §1

[13] = molecular target: Gal(a1-3)Gal(b1-3)[Fuc(a1-4)]GlcNAc(b1-2)Man(a1-3)[Gal(a1-3)Gal(b1-3)[Fuc(a1-4)]GlcNAc(b1-2)Man(a1-6)]Man(b1-4)GlcNAc(b1-4)GlcNAc
In short: as §1

[14] = molecular target: Gal(b1-3)[Fuc(a1-4)]GlcNAc(b1-2)Man(a1-3)[Gal(b1-3)[Fuc(a1-4)]GlcNAc(b1-2)Man(a1-6)]Man(b1-4)GlcNAc(b1-4)[Fuc(a1-6)]GlcNAc
In short: as §1

[15] = molecular target: Gal(b1-4)GlcNAc(b1-2)[Gal(b1-4)GlcNAc(b1-4)]Man(a1-3)[Gal(b1-4)GlcNAc(b1-2)[Gal(b1-4)GlcNAc(b1-6)]Man(a1-6)]Man(b1-4)GlcNAc(b1-4)GlcNAc
In short: as §1

[16] = molecular target: Gal(b1-4)GlcNAc(b1-2)[Gal(b1-4)GlcNAc(b1-4)]Man(a1-3)[GlcNAc(b1-4)][Gal(b1-4)GlcNAc(b1-2)Man(a1-6)]Man(b1-4)GlcNAc(b1-4)GlcNAc
In short: as §1

[17] = molecular target: Gal(b1-4)GlcNAc(b1-3)Gal(b1-3)GalNAc
In short: as §1

[18] = molecular target: Gal(b1-4)GlcNAc(b1-6)[Gal(b1-3)]GalNAc
In short: as §1

[19] = molecular target: Gal(b1-4)GlcNAc(b1-6)[Gal(b1-4)GlcNAc(b1-3)]GalNAc
In short: as §1

[20] = molecular target: Gal3S(b1-3)GalNAc
In short: as §1

[21] = molecular target: Gal6S(b1-4)Glc6S
In short: as §1

[22] = molecular target: GalNAc3S(b1-4)[Fuc(a1-3)]GlcNAc
In short: as §1

[23] = molecular target: Glc(a1-4)Glc
In short: as §1

[24] = molecular target: GlcNAc(a1-4)Gal(b1-4)GlcNAc(b1-3)Gal(b1-4)GlcNAc
In short: as §1

[25] = molecular target: GlcNAc(b1-3)Gal(b1-4)GlcNAc(b1-2)Man(a1-3)[GlcNAc(b1-3)Gal(b1-4)GlcNAc(b1-2)Man(a1-6)]Man(b1-4)GlcNAc(b1-4)GlcNAc
In short: as §1

[26] = molecular target: GlcNAc(b1-3)Gal(b1-4)GlcNAc(b1-3)GalNAc
In short: as §1

[27] = molecular target: GlcNAc(b1-3)Gal(b1-4)GlcNAc(b1-3)[GlcNAc(b1-3)Gal(b1-4)GlcNAc(b1-3)]GalNAc
In short: as §1

[28] = molecular target: GlcNAc(b1-3)Gal(b1-4)GlcNAc(b1-6)[Gal(b1-3)]GalNAc
In short: as §1

[29] = molecular target: GlcNAc(b1-6)Gal(b1-4)GlcNAc
In short: as §1

[30] = molecular target: Man(a1-2)Man(a1-3)[Man(a1-2)Man(a1-6)]Man(a1-6)[Man(a1-2)Man(a1-2)Man(a1-3)]Man(b1-4)GlcNAc(b1-4)GlcNAc
In short: as §1

[31] = molecular target: Man(a1-2)Man(a1-3)[Man(a1-6)]Man(a1-6)[Man(a1-2)Man(a1-3)]Man(b1-4)GlcNAc(b1-4)GlcNAc
In short: as §1

[32] = molecular target: Man(a1-2)Man(a1-6)[Man(a1-3)]Man(a1-6)[Man(a1-2)Man(a1-2)Man(a1-3)]Man(b1-4)GlcNAc(b1-4)GlcNAc
In short: as §1

[33] = molecular target: Man(a1-3)[Man(a1-6)]Man(a1-6)[Man(a1-2)Man(a1-3)]Man(b1-4)GlcNAc(b1-4)GlcNAc
In short: as §1

[34] = molecular target: Man(a1-3)[Man(a1-6)]Man(a1-6)[Man(a1-3)]Man
In short: as §1

[35] = molecular target: Man(a1-3)[Man(a1-6)]Man(a1-6)[Man(a1-3)]Man(b1-4)GlcNAc(b1-4)GlcNAc
In short: as §1

[36] = molecular target: Neu5Ac(a2-3)Gal(b1-3)[Fuc(a1-4)]GlcNAc
In short: as §1

[37] = molecular target: Neu5Ac(a2-3)Gal(b1-4)[Fuc(a1-3)]GlcNAc(b1-3)Gal
In short: as §1

[38] = molecular target: Neu5Ac(a2-6)Gal(b1-4)GlcNAc(b1-2)Man(a1-3)[GlcNAc(b1-2)Man(a1-6)]Man(b1-4)GlcNAc(b1-4)GlcNAc
In short: as §1

[39] = molecular target: Neu5Ac(a2-6)Gal(b1-4)GlcNAc(b1-3)Gal(b1-4)GlcNAc(b1-6)[Gal(b1-3)]GalNAc
In short: as §1

[40] = molecular target: Neu5Ac(a2-6)Gal(b1-4)GlcNAc(b1-6)[Gal(b1-3)]GalNAc
In short: as §1

[41] = molecular target: Neu5Gc(a2-6)GalNAc
In short: as §1

B1: PFL (Pseudomonas fluorescens) (protein)
chain: MSKYAVANQWGGSSAPWHPGGTWVLGARDNQNVVAIEIKSGDGGKSFTGTMTYAGEGPIGFKAQRTGQNQYNVENQWGGNDAPWHPGGKWVIGGRDNQNVIALSVTSSDGGKNLSGTNTYANEGPIGFRGQIE
For B1, the “glycan array binding signal (z-score)” value [1] was -0.111, the “glycan array binding signal (z-score)” value [2] was -0.11 and the “glycan array binding signal (z-score)” value [3] was -0.113. The “glycan array binding signal (z-score)” value [4] was 0.415, the “glycan array binding signal (z-score)” value [5] was -0.073 and the “glycan array binding signal (z-score)” value [6] was 0.249. For the same binder, the “glycan array binding signal (z-score)” value [7] was -0.112, the “glycan array binding signal (z-score)” value [8] was -0.103 and the “glycan array binding signal (z-score)” value [9] was -0.111. For the same binder, the “glycan array binding signal (z-score)” value [10] was -0.12, the “glycan array binding signal (z-score)” value [11] was -0.105 and the “glycan array binding signal (z-score)” value [12] was -0.116. The “glycan array binding signal (z-score)” value [13] was 0.499, the “glycan array binding signal (z-score)” value [14] was 0.665 and the “glycan array binding signal (z-score)” value [15] was 0.988. For the same binder, the “glycan array binding signal (z-score)” value [16] was -0.117, the “glycan array binding signal (z-score)” value [17] was -0.116 and the “glycan array binding signal (z-score)” value [18] was -0.113. For the same binder, the “glycan array binding signal (z-score)” value [19] was -0.108, the “glycan array binding signal (z-score)” value [20] was -0.116 and the “glycan array binding signal (z-score)” value [21] was -0.107. The “glycan array binding signal (z-score)” value [22] was -0.116, the “glycan array binding signal (z-score)” value [23] was -0.116 and the “glycan array binding signal (z-score)” value [24] was -0.117. The “glycan array binding signal (z-score)” value [25] was -0.111, the “glycan array binding signal (z-score)” value [26] was -0.112 and the “glycan array binding signal (z-score)” value [27] was -0.11. The “glycan array binding signal (z-score)” value [28] was -0.115, the “glycan array binding signal (z-score)” value [29] was -0.117 and the “glycan array binding signal (z-score)” value [30] was 3.46. For the same binder, the “glycan array binding signal (z-score)” value [31] was 9.19, the “glycan array binding signal (z-score)” value [32] was 11.7 and the “glycan array binding signal (z-score)” value [33] was 13.2. For the same binder, the “glycan array binding signal (z-score)” value [34] was 7.17, the “glycan array binding signal (z-score)” value [35] was 10.9 and the “glycan array binding signal (z-score)” value [36] was -0.12. For the same binder, the “glycan array binding signal (z-score)” value [37] was -0.117, the “glycan array binding signal (z-score)” value [38] was 0.313 and the “glycan array binding signal (z-score)” value [39] was -0.118. The “glycan array binding signal (z-score)” value [40] was -0.117 and the “glycan array binding signal (z-score)” value [41] was -0.114.
